# Results: the supplement of paper PMC8728848
# The entries come from a sample that favours the strongest signals as a whole.
# How the values were obtained:
# Test in all cases: glycan array binding signal (z-score within array); higher = stronger binding
# Details in all cases: glycan notation: IUPAC condensed, linker removed
# [1] = biological target: Gal(b1-4)GlcNAc(b1-3)Gal(b1-4)GlcNAc(b1-2)Man(a1-3)[Gal(b1-4)GlcNAc(b1-3)Gal(b1-4)GlcNAc(b1-2)Man(a1-6)]Man(b1-4)GlcNAc(b1-4)GlcNAc
# In short: (§1)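 Glycan array data came from 3228 arrays in the Consortium for Functional Glycomics database, and only arrays with an available protein sequence were kept. Glycan names were put into IUPAC-condensed notation, and columns mapping to the same glycan were averaged. The binding signal is a within-array Z-score, averaged across arrays of one protein sequence run at different concentrations or buffers and across linkers. A negative Z-score can be read as non-binding.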
# [2] = biological target: Gal(b1-4)GlcNAc(b1-3)Gal(b1-4)GlcNAc(b1-2)[Gal(b1-4)GlcNAc(b1-3)Gal(b1-4)GlcNAc(b1-6)]Man(a1-6)[Gal(b1-4)GlcNAc(b1-3)Gal(b1-4)GlcNAc(b1-2)Man(a1-3)]Man(b1-4)GlcNAc(b1-4)[Fuc(a1-6)]GlcNAc
# In short: as §1
# [3] = biological target: Gal(b1-4)GlcNAc(b1-3)Gal(b1-4)GlcNAc(b1-3)Gal(b1-4)GlcNAc(b1-3)Gal(b1-4)GlcNAc(b1-3)Gal(b1-4)GlcNAc(b1-2)Man(a1-3)[Gal(b1-4)GlcNAc(b1-3)Gal(b1-4)GlcNAc(b1-3)Gal(b1-4)GlcNAc(b1-3)Gal(b1-4)GlcNAc(b1-3)Gal(b1-4)GlcNAc(b1-2)Man(a1-6)]Man(b1-4)GlcNAc(b1-4)GlcNAc
# In short: as §1
# [4] = biological target: Gal(b1-4)GlcNAc(b1-3)[Gal(b1-4)GlcNAc(b1-6)]Gal(b1-4)GlcNAc
# In short: as §1
# [5] = biological target: Gal(b1-6)Gal
# In short: as §1
# [6] = biological target: Gal6P(b1-4)GlcNAc
# In short: as §1
# [7] = biological target: Gal6S(b1-4)Glc
# In short: as §1
# [8] = biological target: Gal6S(b1-4)Glc6S
# In short: as §1
# [9] = biological target: GalNAc(b1-3)Gal(a1-6)Gal(b1-4)Glc
# In short: as §1
# [10] = biological target: GalNAc(b1-4)GlcNAc(b1-2)Man(a1-3)[GalNAc(b1-4)GlcNAc(b1-2)Man(a1-6)]Man(b1-4)GlcNAc(b1-4)GlcNAc
# In short: as §1
# [11] = biological target: GalNAc(b1-4)GlcNAc6S
# In short: as §1
# [12] = biological target: Glc(a1-4)Glc(a1-4)Glc(a1-4)Glc
# In short: as §1
# [13] = biological target: Glc(b1-6)Glc
# In short: as §1
# [14] = biological target: GlcNAc(a1-4)Gal(b1-4)GlcNAc(b1-3)Gal(b1-4)GlcNAc
# In short: as §1
# [15] = biological target: GlcNAc(b1-2)[GlcNAc(b1-6)]Man(a1-6)[GlcNAc(b1-2)Man(a1-3)]Man(b1-4)GlcNAc(b1-4)GlcNAc
# In short: as §1
# [16] = biological target: GlcNAc(b1-3)Gal(b1-4)GlcNAc(b1-3)Gal(b1-4)GlcNAc(b1-2)Man(a1-3)[GlcNAc(b1-3)Gal(b1-4)GlcNAc(b1-3)Gal(b1-4)GlcNAc(b1-2)Man(a1-6)]Man(b1-4)GlcNAc(b1-4)GlcNAc
# In short: as §1
# [17] = biological target: GlcNAc(b1-3)Gal(b1-4)GlcNAc(b1-3)Gal(b1-4)GlcNAc(b1-2)Man(a1-3)[GlcNAc(b1-3)Gal(b1-4)GlcNAc(b1-3)Gal(b1-4)GlcNAc(b1-2)Man(a1-6)]Man(b1-4)GlcNAc(b1-4)[Fuc(a1-6)]GlcNAc
# In short: as §1
# [18] = biological target: GlcNAc(b1-3)Gal(b1-4)GlcNAc(b1-3)Gal(b1-4)GlcNAc(b1-3)Gal(b1-4)GlcNAc(b1-2)Man(a1-3)[GlcNAc(b1-3)Gal(b1-4)GlcNAc(b1-3)Gal(b1-4)GlcNAc(b1-3)Gal(b1-4)GlcNAc(b1-2)Man(a1-6)]Man(b1-4)GlcNAc(b1-4)[Fuc(a1-6)]GlcNAc
# In short: as §1
# [19] = biological target: GlcNAc(b1-4)Gal(b1-4)GlcNAc
# In short: as §1
# [20] = biological target: GlcNAc(b1-4)GlcNAc(b1-4)GlcNAc(b1-4)GlcNAc(b1-4)GlcNAc(b1-4)GlcNAc
# In short: as §1
# [21] = biological target: GlcNAc(b1-4)[GlcNAc(b1-6)]GalNAc
# In short: as §1
# [22] = biological target: Man(a1-2)Man(a1-3)Man
# In short: as §1
# [23] = biological target: Man(a1-2)Man(a1-3)[Man(a1-2)Man(a1-6)]Man(a1-6)[Man(a1-2)Man(a1-2)Man(a1-3)]Man(b1-4)GlcNAc(b1-4)GlcNAc
# In short: as §1
# [24] = biological target: Man(a1-6)Man
# In short: as §1
# [25] = biological target: Man(b1-4)GlcNAc
# In short: as §1
# [26] = biological target: Neu5Ac(a2-3)Gal(b1-3)[GlcNAc(b1-6)]GalNAc
# In short: as §1
# [27] = biological target: Neu5Ac(a2-3)Gal(b1-4)[Fuc(a1-3)]GlcNAc(b1-6)[Neu5Ac(a2-3)Gal(b1-3)]GalNAc
# In short: as §1
# [28] = biological target: Neu5Ac(a2-6)Gal
# In short: as §1
# [29] = biological target: Neu5Ac(a2-6)Gal(b1-3)GlcNAc(b1-3)[Gal(b1-4)GlcNAc(b1-6)]Gal(b1-4)Glc
# In short: as §1
# [30] = biological target: Neu5Ac(a2-6)Gal(b1-4)GlcNAc(b1-3)Gal(b1-4)GlcNAc(b1-3)Gal(b1-4)GlcNAc
# In short: as §1
binder,measurement,setting,value
SBD-G4S3-Fc (protein) MASIPSSASVQLDSYNYDGSTFSGKIYVKNIAYSKKVTVVYADGSDNWNNNGNIIAASFSGPISGSNYEYWTFSASVKGIKEFYIKYEVSGKTYYDNNNSANYQVSTGGGGSGGGGSGGGGSEFVPRDCGCKPCICTVPEVSSVFIFPPKPKDVLTITLTPKVTCVVVDISKDDPEVQFSWFVDDVEVHTAQTQPREEQFNSTFRSVSELPIMHQDWLNGKEFKCRVNSAAFPAPIEKTISKTKGRPKAPQVYTIPPPKEQMAKDKVSLTCMITDFFPEDITVEWQWNGQPAENYKNTQPIMDTDGSYFVYSKLNVQKSNWEAGNTFTCSVLHEGLHNHHTEKSLSHSPGAA,glycan array binding signal (z-score),[1],8.04
same,glycan array binding signal (z-score),[2],0.249
same,glycan array binding signal (z-score),[3],1.16
same,glycan array binding signal (z-score),[4],-0.023
same,glycan array binding signal (z-score),[5],-0.372
same,glycan array binding signal (z-score),[6],-0.45
same,glycan array binding signal (z-score),[7],0.105
same,glycan array binding signal (z-score),[8],0.402
same,glycan array binding signal (z-score),[9],-0.468
same,glycan array binding signal (z-score),[10],-0.087
same,glycan array binding signal (z-score),[11],-0.208
same,glycan array binding signal (z-score),[12],12.1
same,glycan array binding signal (z-score),[13],0.309
same,glycan array binding signal (z-score),[14],-0.415
same,glycan array binding signal (z-score),[15],-0.075
same,glycan array binding signal (z-score),[16],3.18
same,glycan array binding signal (z-score),[17],1.28
same,glycan array binding signal (z-score),[18],1.91
same,glycan array binding signal (z-score),[19],-0.117
same,glycan array binding signal (z-score),[20],-0.372
same,glycan array binding signal (z-score),[21],0.069
same,glycan array binding signal (z-score),[22],-0.16
same,glycan array binding signal (z-score),[23],-0.404
same,glycan array binding signal (z-score),[24],-0.195
same,glycan array binding signal (z-score),[25],-0.231
same,glycan array binding signal (z-score),[26],-0.317
same,glycan array binding signal (z-score),[27],-0.117
same,glycan array binding signal (z-score),[28],-0.041
same,glycan array binding signal (z-score),[29],-0.05
same,glycan array binding signal (z-score),[30],0.075
